In PubChem BioAssay AID1220 (Sanford-Burnham Center for Chemical Genomics, 2008):
About 1,300 (0.68%) of roughly 190,000 compounds were called active. Cut-off read from the data, not from the text of the source: active = inhibition above about 50%; inactive = the rest. For the sample, actives were picked, then their nearest neighbours and some compounds at random.

These compounds were tested against Mannose-6-phosphate isomerase (Homo sapiens) (UniProt P34949) (assay: MPI inhibition at elevated mannose 6-phosphate – biochemical, fluorescence intensity, high mannose 6-phosphate, primary screen (AID 1220)). Settings: recombinant PMI enzyme, coupled fluorescence intensity; at 20 µM; hits give high values.
Sequence of Mannose-6-phosphate isomerase (Homo sapiens) (P34949 whole entry, looked up): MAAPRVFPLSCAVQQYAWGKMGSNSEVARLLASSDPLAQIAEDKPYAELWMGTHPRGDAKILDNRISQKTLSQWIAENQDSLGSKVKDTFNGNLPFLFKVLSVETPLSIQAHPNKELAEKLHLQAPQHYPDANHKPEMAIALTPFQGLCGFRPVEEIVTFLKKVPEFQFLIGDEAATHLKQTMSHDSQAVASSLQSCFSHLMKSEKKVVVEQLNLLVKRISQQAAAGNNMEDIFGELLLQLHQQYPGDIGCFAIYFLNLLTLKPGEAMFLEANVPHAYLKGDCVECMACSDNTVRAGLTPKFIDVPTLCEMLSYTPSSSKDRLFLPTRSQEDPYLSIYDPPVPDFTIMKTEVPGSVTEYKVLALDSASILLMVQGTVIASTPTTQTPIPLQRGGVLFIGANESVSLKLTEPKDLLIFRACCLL

inhibition, active:
Oc1ccc(N=Cc2ccc(O)c(O)c2)cc1 52.6%
CNC(=O)/C(C#N)=C/c1ccc(-c2ccccc2[N+](=O)[O-])o1 61%
Oc1ccc2ccccc2c1Br 52.5%
Oc1ccc(Br)cc1C=Nc1ccc2c3c(cccc13)CC2 67.1%
O=c1c(N2CCOCC2)nsnc1N1CCOCC1 53.3%
Cc1nc2cc3nc(C(F)(F)F)[nH]c3cc2[nH]1 52.2%
O=C(COc1cccnc1[N+](=O)[O-])NCc1ccco1 65.7%
CN1CCN(Cc2cc(Cl)c3cccnc3c2OC(=O)c2cccs2)CC1 50.4%
O=C(COc1cccc2cccnc12)NCC(F)(F)F 56.1%
CN1CCN(c2ccccc2NC(=O)c2sc3ccccc3c2Cl)CC1 62.3%
CC1CCN(S(=O)(=O)Cc2ccccc2Cl)CC1 56.9%
N#CC1=C2SCN(Cc3ccccc3)CN2C(=O)CC1c1ccccc1F (stereo unspecified) 52.1%

inhibition, inactive:
O=C(CCN1CCN(c2ccccc2F)CC1)Nc1ccccc1F -3.7%
Cc1ccc(N(CC(=O)Nc2ccc(F)c(Cl)c2)S(=O)(=O)c2c(C)noc2C)cc1 11.9%
CC(C)CN(C(=O)CSc1nnc(-c2ccco2)o1)c1c(N)n(Cc2ccccc2)c(=O)[nH]c1=O -2.6%
COC(=O)[C@@H](N)Cc1ccc(O)cc1 6.4%
O=C(CCNc1cc(Cl)cc(Cl)c1)c1cccs1 7.8%
O=C1ON=C(c2ccccc2)/C1=C/c1ccc(-c2ccccc2[N+](=O)[O-])o1 -11%
O=[N+]([O-])c1cccc(-c2nc(N3CCOCC3)c3ccccc3n2)c1 -8.1%
O=C(CN1CCC(NC(=O)Cc2ccccc2)CC1)Nc1ccccc1Br -0.4%
C/C(=N\N=C\c1ccc(N(C)C)cc1)c1cccc([N+](=O)[O-])c1 -128%
COc1ccc(C(=O)CCN2CCN(c3ccccc3F)CC2)cc1 17.7%
COc1ccc(OC)c(-n2c(N)c(C(=O)NCC3CCCO3)c3nc4ccccc4nc32)c1 (stereo unspecified) 17.6%
CCc1oc(C(=O)O)cc1CN(CC)CC 10.9%
Cc1cc(N2C(=O)CCC2=O)ccc1NC(=O)c1cccs1 -1.9%
CC1(C)CC(=O)CC(C2(O)C(=O)N(Cc3ccccc3)c3ccccc32)O1 (stereo unspecified) 0.6%
Cc1[nH]c(=S)[nH]c(=O)c1CCCO 5.3%
CNC(=O)NC(=O)C(C)OC(=O)CCCSc1nc2ccccc2s1 (stereo unspecified) 4.7%
Cc1nc2c3cc(F)ccc3n(Cc3ccccc3)c2s1 32.5%
CCOC(=O)n1c(=O)n(Cc2ccc(Cl)c(Cl)c2)c2ccccc21 12.4%
CCc1ccccc1OCCCCCNCCO 1.5%
Oc1c(C(c2ccccn2)N2CCCCC2)cc(Cl)c2cccnc12 (stereo unspecified) 32.5%
CC1=CC(C)(C)N(C(=O)CSc2ncn[nH]2)c2ccccc21 -9.5%
Cc1noc(C)c1C(=O)N1CCN(Cc2ccc3c(c2)OCO3)CC1 6.8%
CC(Sc1nc(NCc2ccccc2)nc(N2CCOCC2)n1)C(=O)Nc1ccccc1 (stereo unspecified) 12.4%
O=C(COC(=O)c1cccs1)NCc1ccco1 -3.4%
CCN1C(=C(C#N)C#N)C=Cc2cc(C)ccc21 5.3%
CC(C)(C)c1cc2cccnc2n1Cc1cccc(Cl)c1 1.9%
COC(=O)c1ccc(-c2sc3nc(N4CCOCC4)c4c(c3c2N)CCCC4)o1 20.1%
CCc1ccccc1NC(=O)Nc1ccc(F)cc1F -2.1%
CC(C)C(=O)NC(c1cccc([N+](=O)[O-])c1)c1c(O)ccc2ccccc12 (stereo unspecified) 26.6%
Oc1ccc(/C=N/Nc2nc(N3CCCC3)nc(N3CCCC3)n2)cc1O 27%
CCN1C(=O)C(C)S/C1=N\S(=O)(=O)c1ccc(Cl)s1 (stereo unspecified) -0.5%
NC(=O)CSc1cn(Cc2ccc(F)cc2)c2ccccc12 12.6%
COc1ccc(-c2csc(Cc3nnc(N4CCOCC4)n3-c3ccccc3)n2)cc1OC -41%
CCC(=C(c1ccc(OC)cc1)c1ccc(OC)cc1)c1cn(CC(O)CN2CCN(C)CC2)c2ccccc12 (stereo unspecified) -5.7%
Nc1nc(NCCCN2CCOCC2)nc(Nc2ccc(F)cc2)c1[N+](=O)[O-] -6.1%
Cn1c(-c2ccc(F)cc2)cnc1NCc1cc2c(cc1[N+](=O)[O-])OCO2 15.7%
CCOC(=O)C1CCCN(C(=O)Nc2cccc(Cl)c2)C1 (stereo unspecified) 2.6%
N#CC1=C(N)N(c2ccccc2)C2=C(C(=O)CCC2)C1c1ccsc1 (stereo unspecified) 27.6%
CCN1/C(=N\N)c2cccc3cccc1c23 -13%
Cc1nc2sccn2c1P(c1c(C)nc2sccn12)c1c(C)nc2sccn12 -5.7%
CCN1C(=O)/C(=C\N2CCCCCC2)SC1=S 7%
O=C(CNCCC1=CCCCC1)Nc1ccccc1N1CCCCC1 -0.7%
CCC1Sc2ccccc2N(CC(=O)NCc2ccc3c(c2)OCO3)C1=O (stereo unspecified) -3.8%
O=C(N/N=C/c1ccncc1)c1cccc(NC(=O)c2ccc(Cl)cc2)c1 -140%
C=CCn1c(N)c(C(=O)Nc2ccc(C)c(C)c2)c2nc3ccccc3nc21 41.2%
CCN1CCN(CCOCCOc2ccccc2-c2ccccc2)CC1 -4.3%
Cc1cc(N2CCN(C)CC2)nc2ccc(NC(=S)NCCN3CCc4ccccc4C3)cc12 -3.7%
CCc1ccc(O)c(N=Cc2cccc(C)c2O)c1 17.4%
Oc1ccc(CN2CCC(Cc3ccccc3)CC2)c2cccnc12 46.2%
